Measurements reported in PubChem BioAssay AID1851 (National Center for Advancing Translational Sciences (NCATS), 2009).
“And” between values parts separate entries of the source, which are not always exact repeats. Equal values may be shown once. The whole screen tested about 16,000 compounds, of which about 2,600 (16%) were called active. Inconclusive results (about 20%) are left out. Only a selection was taken, and actives are over-represented in it overall. A number with no mark means an inactive call. Calls follow the shape of the dose curve; as a rule, active = well fitted curve in the direction sought with a large enough effect; inconclusive = small, poorly fitted or top-dose-only effect, or effect the other way; inactive = no such curve, though single readings can be large or run the other way.

These compounds were tested against Cytochrome P450 2D6 (Homo sapiens) (UniProt P10635) (assay: Cytochrome panel assay with activity outcomes). Details: recombinant CYP, pro-luciferin dealkylation, luminescence, p450-cyp2d6; series mostly up to 57.1 µM; activity, negative = inhibition: at the top concentration.
% is scaled to controls: 0 for no effect and ±100 for the full control effect.

Cytochrome P450 2D6 (Homo sapiens), sequence (P10635 whole entry, looked up): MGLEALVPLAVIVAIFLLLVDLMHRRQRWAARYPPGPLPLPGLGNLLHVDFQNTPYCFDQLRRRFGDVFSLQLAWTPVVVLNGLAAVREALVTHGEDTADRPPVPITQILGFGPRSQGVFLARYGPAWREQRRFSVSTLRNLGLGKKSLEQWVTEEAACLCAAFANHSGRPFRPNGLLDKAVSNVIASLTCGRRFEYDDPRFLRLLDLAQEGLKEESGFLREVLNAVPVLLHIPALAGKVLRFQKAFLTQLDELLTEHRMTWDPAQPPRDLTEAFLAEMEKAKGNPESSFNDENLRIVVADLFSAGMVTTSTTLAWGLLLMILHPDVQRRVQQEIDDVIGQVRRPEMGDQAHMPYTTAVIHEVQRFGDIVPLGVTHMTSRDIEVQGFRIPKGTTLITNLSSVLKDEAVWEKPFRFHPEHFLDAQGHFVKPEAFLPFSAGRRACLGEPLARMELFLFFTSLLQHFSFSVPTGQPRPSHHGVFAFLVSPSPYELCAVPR

| Compound | activity, negative = inhibition | AC50 |
| --- | --- | --- |
| CN(C)CCC(=O)[C@@]1(O)CC[C@H]2[C@H]3CC=C4C[C@@H](O)CC[C@]4(C)[C@H]3CC[C@]21C | -9.11% [at 11.4 µM] | – |
| CC[C@]1([C@H]2O[C@@H]([C@@H]3O[C@](O)(CO)[C@@H](C)C[C@H]3C)C[C@H]2C)CC[C@@H]([C@]2(C)CC[C@@]3(C[C@@H](O)[C@@H](C)[C@@H]([C@H](C)[C@H](OC)[C@H](C)C(=O)O)O3)O2)O1 | 1.92% [at 25.6 µM] | – |
| C[C@H](Br)C(=O)c1ccc2cc(Br)c3ccccc3c2c1 | 8.29% [at 11.4 µM] | – |
| c1csc(CN2CCC3(CCNCC3)CC2)n1 | 5.07% | – |
| Nc1ccc(S(=O)(=O)c2ccc(NCN3C(=O)NC(=O)C(=O)C3=O)cc2)cc1 | 4.3% [at 11.4 µM] | – |
| OCc1cnc[nH]1 | -1.75% | – |
| c1ccc(CN2CCC3(CCNCC3)CC2)cc1 | -16.1% | – |
| C(=NC12CN3CN(CN(C3)C1)C2)c1cccs1 | 5.66% | – |
| O=c1[nH]cnc2[nH]cc(CN3CCCCC3)c12 | 7.9% [at 11.4 µM] | – |
| NC(=NCCc1ccc(I)cc1)SCCCc1cnc[nH]1 | 9.29% | – |
| CC(=O)[C@]1(O)CC[C@@H]2[C@H]3C[C@@H](C)C4=CC(=O)CC[C@@]4(C)[C@H]3[C@@H](O)C[C@]21C | 1.26% [at 11.4 µM] | – |
| C1C[C@@H]2CN(CCCN3CCOCC3)[C@@H](C1)O2 | -5.61% [at 11.4 µM] | – |
| COc1ccc(C2NCc3ccc4c(c3-n3cccc32)OCO4)cc1OC (stereo unspecified) | – | 0.398 µM (active) |
| CCOC(=O)c1c(NC(=O)C(c2ccccc2)c2ccccc2)sc2c1C1CCN2CC1 | 6.8% | – |
| CC(=O)[C@@H]1CC[C@@H]2[C@@H]3CC=C4C[C@H](OS(=O)(=O)O)CC[C@@]4(C)[C@H]3CC[C@]21C | -8.1% | – |
| CC(=O)c1c(O)c(C)c(O)c(Cc2c(O)c3c(c(C(=O)/C=C\c4ccccc4)c2O)OC(C)(C)C=C3)c1O | -9.48% | – |
| COC(=O)Nc1nc2ccc(C(=O)c3cccs3)cc2[nH]1 | -5.24% [at 25.6 µM] | – |
| CC[C@@H]1[C@@H]2C[C@H]3[C@H]4N(C)c5ccccc5[C@@]45C[C@@H]([C@@H]2[C@@H]5O)N3[C@H]1O | – | 3.98 µM (active) |
| N#CCCN | 1.7% | – |
| CN1[C@@H](CC(=O)c2ccccc2)CCC[C@@H]1C[C@@H](O)c1ccccc1 | – | 0.0794 µM (active) |
| O=C(NCP(=O)(O)O)c1cccnc1 | -2.73% [at 11.4 µM] | – |
| CC[C@@]1(O)C(=O)OCc2c1cc1n(c2=O)Cc2cc3c(NC(=O)CN)cccc3nc2-1 | 3.66% [at 11.4 µM] | – |

| Compound | activity, negative = inhibition | AC50 |
| --- | --- | --- |
| COc1ccc(C[C@@H](N)c2ccc(OC)cc2)cc1 | – | 0.631 µM (active) |
| O=C(c1cc(-c2ccccc2)nc2ccccc12)N1CCC2(CC1)OCCO2 | -2.96% | – |
| FC(F)(F)c1nc2ccc(SSc3ccc4nc(C(F)(F)F)[nH]c4c3)cc2[nH]1 | -8.27% [at 11.4 µM] | – |
| NCCc1ccc(O)cc1 | -10.7% | – |
| CN1[C@@H]2CC[C@H]1CC(NC(=O)c1nn(C)c3ccccc13)C2 (stereo partly specified) | – | inactive |
| O=C(COc1ccc2ccccc2c1)N1CCN(CC2CC3C=CC2C3)CC1 (stereo unspecified) | – | 5.01 µM (active) |
| COc1ccc2c(c1)[C@]13CCCC[C@@H]1[C@H](C2)NCC3 | – | 6.31 µM (active) |
| O=C(CNS(=O)(=O)c1cccs1)N1CCC2(CC1)OCCO2 | -6.61% | – |
| c1ccc(CN2CCC3(CCc4ccccc43)CC2)cc1 | – | 0.00631 µM (active) |
| c1ccc2c(N3CCNCC3)cccc2c1 | – | 15.8 µM (active) |
| O=P(O)(O)c1ccccc1 (tested in a mixture with another compound) | 15.2% [at 11.4 µM] | – |
| C[C@@H]1[C@H]2C=C[C@@H]1[C@@H](c1c3ccc(=O)c(O)c-3oc3c(O)c(O)ccc13)[C@@H]2C(=O)O | 2.68% [at 11.4 µM] | – |
| O=C(O)CP(=O)(O)c1ccc(Cl)cc1 | 9.45% | – |
| CCN1CCC2(CC1)NC(CO)(CO)CO2 | 10.6% | – |
| NC[C@H](CC(=O)O)c1ccc(Cl)cc1 | – | 0.794 µM (active) |
| O=C1/C(=C\c2ccccc2)C[C@@]2(O)[C@H]3Cc4ccc(O)c5c4[C@@]2(CCN3CC2CC2)[C@@H]1O5 | 12.5% | – |
| CCOC(=O)c1ncn2c1[C@H]1CCCN1C(=O)c1cc(OC)ccc1-2 | -2.39% | – |
| C[C@@H]1OC=C2[C@@H](O)[C@H]3O[C@H]3C(=O)[C@@]23[C@H]1[C@H]1C2=C([C@@H](O)[C@H]4O[C@@H]4C2=O)[C@@H]3O[C@@H]1C | 1.81% [at 11.4 µM] | – |
| C=CCN1C[C@@H](C)N([C@H](c2ccc(C(=O)N(CC)CC)cc2)c2cccc(OC)c2)C[C@H]1C | – | 31.6 µM (active) |
| C[C@@H]1Cc2cc3c(cc2C(c2ccc(N)cc2)=NN1)OCO3 | – | 31.6 µM (active) |
| Cc1ccc(OP(=O)(Oc2ccc(C)cc2)N2C=Cc3ccccc3[C@H]2C#N)cc1 | -6.26% [at 11.4 µM] | – |
| Cc1cc(C)c(-n2c(O)c(C=NCCN3CCOCC3)c(=O)[nH]c2=O)c(C)c1 | 4.79% | – |

| Compound | activity, negative = inhibition | AC50 |
| --- | --- | --- |
| O=c1cc(-c2ccc(O)c(O)c2)oc2cc(O)cc(O)c12 | -1.91% [at 25.6 µM] | – |
| COc1ccc2[nH]cc(C3=CCNCC3)c2c1 | -4.23% | – |
| c1ccc2sc(C3(N4CCCCC4)CCCCC3)cc2c1 | – | 12.6 µM (active) and 3.16 µM (active) |
| CC(C)CN1CC2(CCN(C(=O)c3ccncc3)CC2)C1 | – | 3.98 µM (active) |
| CC[C@@H](C)[C@H]1O[C@]2(CC[C@@H]1C)C[C@@H]1C[C@H](C/C=C(/C)[C@H](O[C@@H]3C[C@H](OC)[C@H](O[C@@H]4C[C@H](OC)[C@@H](O)[C@H](C)O4)[C@H](C)O3)[C@@H](C)/C=C\C=C3CO[C@@H]4[C@H](O)C(C)=C[C@@H](C(=O)O1)[C@]34O)O2 (tested in a mixture with another compound) | 5.21% | – |
| CN1[C@@H]2CC[C@H]1CC(O[C@@H](c1ccccc1)c1ccc(Cl)cc1)C2 (stereo partly specified) | – | 1.26 µM (active) and 1.58 µM (active) |
| CC[C@@H](CO)Nc1nc(NCc2ccccc2)c2ncn(C(C)C)c2n1 | – | 31.6 µM (active) |
| CCOC(=O)c1cncn1[C@@H](C)c1ccccc1 | -4.3% [at 25.6 µM] | – |
| CN1CC[C@@]2(CCCN(C(=O)c3ccncc3)C2)C1 | -13.8% | – |
| Oc1ccc2[nH]cc(CCCCN3CC=C(c4ccccc4)CC3)c2c1 | -0.13% | – |
| COc1cc(OC)c(/C=C2/C(=O)Nc3ccccc32)c(OC)c1 | 2.82% | – |
| COc1cc(C[C@H](C)N)c(OC)cc1I | – | 25.1 µM (active) |
| Cn1cc(C(=O)C(=O)N[C@H]2CN3CCC2CC3)c2ccccc21 | – | 0.0631 µM (active) |
| Cc1nc2ccccc2c(=O)n1-n1cnnc1 | 2.1% | – |
| C=CCN1CC[C@@]23c4c5ccc(O)c4O[C@H]2/C(=N\N=C2/CC[C@@]4(O)[C@H]6Cc7ccc(O)c8c7[C@@]4(CCN6CC=C)[C@@H]2O8)CC[C@]3(O)[C@@H]1C5 | -18.6% | – |
| CN(C)[C@@H]1C(=O)C(C(N)=O)=C(O)[C@]2(O)C(=O)C3=C(O)c4c(O)cccc4[C@@](C)(O)[C@H]3[C@H](O)[C@@H]12 | 0.652% [at 25.6 µM] | – |
| CN(C)CCCNc1c2c(nc3ccc(Cl)cc13)CCCC2 | 9.14% [at 11.4 µM] | – |
| CC(C)CC(=O)C[C@H](O)C(Cl)(Cl)Cl | 2.83% [at 11.4 µM] | – |
| N[C@@H](CSC1c2ccccc2-c2ccccc21)C(=O)O | -14.3% [at 11.4 µM] | – |
| c1ccc([C@H]2CNCc3ccccc32)cc1 | – | 5.01 µM (active) |
| C[C@]12CC[C@H](O)C[C@@H]1CC[C@H]1[C@H]2CC[C@]2(C)[C@H](C(=O)CO)CC[C@@H]12 | -4.84% | – |
| Cc1ccc(S(=O)(=O)NCC2CCC(C(=O)N3CCC4(CC3)OCCO4)CC2)cc1 (stereo unspecified) | 5.05% | – |

| Compound | activity, negative = inhibition | AC50 |
| --- | --- | --- |
| CNC(=S)NC1CC2CCCC(C1)N2CC(C)C (stereo unspecified) | – | 5.01 µM (active) |
| CC(C)(C)c1cc(C=C(C#N)C#N)cc(C(C)(C)C)c1O | -11.6% | – |
| C[C@@H]1O[C@@H](O[C@H]2C[C@@H](O)[C@]3(CO)[C@@H]4[C@@H](O)C[C@]5(C)[C@H]([C@@H]6COC(=O)C6)CC[C@@]5(O)[C@H]4CC[C@@]3(O)C2)[C@H](O)[C@H](O)[C@@H]1O | 3.18% | – |
| COC(=O)c1cc2c(cn1)[nH]c1ccccc12 | – | inactive |
| O=C(Oc1ccc(S(=O)(=O)F)cc1F)c1ccccc1Cl | 12.8% [at 11.4 µM] | – |
| N[C@H](Cc1ccc2oc3cc(=O)c4ccccc4c-3nc2c1)C(=O)O | -14.6% [at 11.4 µM] | – |
| O=C(/C=C\c1ccc(Cl)cc1)N[C@@]12CCC(=O)[C@@H]3Oc4c(O)ccc5c4[C@@]31CCN(CC1CC1)[C@@H]2C5 | – | 5.01 µM (active) |
| O=C(CCCC1=NS(=O)(=O)c2ccccc2N1)N1CCC2(CC1)OCCO2 | 8.08% | – |
| O=C(Nc1ccc(Cl)cc1C(=O)c1ccccc1)c1ccco1 | -13.7% | – |
| CC[N@+]1(C)CCC[C@@H](OC(=O)C(O)(c2ccccc2)c2ccccc2)C1 | – | 5.01 µM (active) |
| c1ccc(C2CC2)c(OCC2=NCCN2)c1 | – | 25.1 µM (active) and 5.01 µM (active) |
| C=C(C)CN1CC[C@@]23c4c5ccc(O)c4O[C@H]2c2[nH]c4ccccc4c2C[C@]3(O)[C@@H]1C5 | 1.9% | – |
| N[C@H](C(=O)O)c1cc(=O)[nH]o1 | 12.8% | – |
| CCN1C[C@]2(C)CC[C@H](O)[C@@]34[C@@H]5CC6[C@@H](OC)C[C@@](O)([C@@H]5[C@@H]6O)[C@H](C[C@@H]23)[C@H]14 | 3.42% [at 25.6 µM] | – |
| CNC(=O)Oc1ccc2c(c1)[C@@]1(C)CCN(C)[C@@H]1N2C | – | 0.251 µM (active) |
| CC(Oc1ccc(-c2ccccc2)cc1)C(=O)O (stereo unspecified) | -18.2% | – |
| CSCC[C@@H](N)P(C)(=O)O | 3.31% [at 11.4 µM] | – |
| C[C@@H](Cc1ccc(OCC(=O)O)cc1)NC[C@H](O)c1cccc(Cl)c1 | – | 25.1 µM (active) |
| O=c1c2ccccc2c2ccccc2c(=O)n1-c1cc2c3ccccc3ccc2c2ccccc12 | 2.85% [at 11.4 µM] | – |
| N[C@@H](CP(=O)(O)O)C(=O)O | -1.79% [at 11.4 µM] | – |
